Experimental data published in the supplement of paper PMC6522484.
± gives the standard deviation of the averaged measurements.

Key:
[1] = system: DLD1; assay: cell viability (CellTiter-Glo) relative to plate median (fraction of plate median); higher = more viable cells; details: 10 µM, treatment time 24 h
In short: (§1)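 Reporter and viability luminescence were measured in colorectal cancer cells stably carrying lentiviral TCF/Wnt firefly luciferase reporters. The cells were exposed to kinase inhibitor library compounds at a final 10 µM for 24 h, starting 24 h after seeding in 384-well plates. Each well was normalised to the plate median (webcellHTS2, additive, no log transformation), and two independent replicates were averaged.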

[2] = system: HCT116; assay: as above; details: 10 µM; treatment time 24 h; reporter: TCF4/Wnt
In short: as §1

[3] = system: SW480; assay: as above; details: 10 µM; treatment time 24 h; reporter: 7TFP
In short: as §1

[4] = system: DLD1; assay: TCF/Wnt firefly luciferase reporter signal relative to plate median (fraction of plate median); higher = higher Wnt reporter signal; details: 10 µM, treatment time 24 h
In short: as §1

[5] = system: HCT116; assay: as above; details: 10 µM; treatment time 24 h; reporter: TCF4/Wnt
In short: as §1

[6] = system: SW480; assay: as above; details: 10 µM; treatment time 24 h; reporter: 7TFP
In short: as §1

## Nc1ccc(-c2ccc3ncc4ccc(=O)n(-c5cccc(C(F)(F)F)c5)c4c3c2)cn1 [Torin 2]
[1]; reporter: 7TFP
  cell viability: 0.949 ± 0.031
[1]; reporter: TCF4/Wnt
  cell viability: 0.9595 ± 0.005
[2]
  cell viability: 0.681 ± 0.085
[3]
  cell viability: 1.11 ± 0.064
[4]; reporter: 7TFP
  TCF/Wnt firefly luciferase reporter signal: 0.355 ± 0.027
[4]; reporter: TCF4/Wnt
  TCF/Wnt firefly luciferase reporter signal: 0.523 ± 0.032
[5]
  TCF/Wnt firefly luciferase reporter signal: 0.641 ± 0.073
[6]
  TCF/Wnt firefly luciferase reporter signal: 0.817 ± 0.0099

## Cc1ccc(C(=O)Nc2cccc(C(F)(F)F)c2)cc1Nc1nc(-c2cccnc2)nc2c1cnn2C
[1]; reporter: 7TFP
  cell viability: 1.07 ± 0.035
[1]; reporter: TCF4/Wnt
  cell viability: 1.06
[2]
  cell viability: 0.912 ± 0.2
[3]
  cell viability: 1.05 ± 0.042
[4]; reporter: 7TFP
  TCF/Wnt firefly luciferase reporter signal: 1.36 ± 0.085
[4]; reporter: TCF4/Wnt
  TCF/Wnt firefly luciferase reporter signal: 0.925 ± 0.2
[5]
  TCF/Wnt firefly luciferase reporter signal: 1.12 ± 0.099
[6]
  TCF/Wnt firefly luciferase reporter signal: 0.952 ± 0.48

## Cc1cc(C(C)Nc2ccccc2)c2nc(N3CCOCC3)cc(=O)n2c1 (stereo not given)
[1]; reporter: 7TFP
  cell viability: 0.997 ± 0.13
[1]; reporter: TCF4/Wnt
  cell viability: 0.909 ± 0.04
[2]
  cell viability: 1.115 ± 0.0071
[3]
  cell viability: 0.909 ± 0.071
[4]; reporter: 7TFP
  TCF/Wnt firefly luciferase reporter signal: 1.15 ± 0.11
[4]; reporter: TCF4/Wnt
  TCF/Wnt firefly luciferase reporter signal: 1.21 ± 0.05
[5]
  TCF/Wnt firefly luciferase reporter signal: 1.15 ± 0.092
[6]
  TCF/Wnt firefly luciferase reporter signal: 0.679 ± 0.3

## CC(C)(C)c1nc(-c2cccc(NS(=O)(=O)c3c(F)cccc3F)c2F)c(-c2ccnc(N)n2)s1
[1]; reporter: 7TFP
  cell viability: 1 ± 0.051
[1]; reporter: TCF4/Wnt
  cell viability: 0.981 ± 0.042
[2]
  cell viability: 1.055 ± 0.0071
[3]
  cell viability: 1.06 ± 0.064
[4]; reporter: 7TFP
  TCF/Wnt firefly luciferase reporter signal: 1.18 ± 0.071
[4]; reporter: TCF4/Wnt
  TCF/Wnt firefly luciferase reporter signal: 1.05 ± 0.05
[5]
  TCF/Wnt firefly luciferase reporter signal: 0.931 ± 0.47
[6]
  TCF/Wnt firefly luciferase reporter signal: 1.75 ± 0.014

## Nc1ncnc2c1c(-c1cccc(OCc3ccccc3)c1)cn2C1CC(CN2CCCC2)C1 (stereo not given)
[1]; reporter: 7TFP
  cell viability: 0.77 ± 0.15
[1]; reporter: TCF4/Wnt
  cell viability: 0.809 ± 0.088
[2]
  cell viability: 0.67 ± 0.095
[3]
  cell viability: 0.952 ± 0.15
[4]; reporter: 7TFP
  TCF/Wnt firefly luciferase reporter signal: 0.627 ± 0.15
[4]; reporter: TCF4/Wnt
  TCF/Wnt firefly luciferase reporter signal: 0.755 ± 0.047
[5]
  TCF/Wnt firefly luciferase reporter signal: 0.75 ± 0.29
[6]
  TCF/Wnt firefly luciferase reporter signal: 0.895 ± 0.33

## CCCCOc1c(C(=O)c2c(F)cc(C)cc2F)c[nH]c2nncc1-2
[1]; reporter: 7TFP
  cell viability: 1.075 ± 0.0071
[1]; reporter: TCF4/Wnt
  cell viability: 1.02
[2]
  cell viability: 1.13 ± 0.085
[3]
  cell viability: 0.862 ± 0.067
[4]; reporter: 7TFP
  TCF/Wnt firefly luciferase reporter signal: 0.489 ± 0.005
[4]; reporter: TCF4/Wnt
  TCF/Wnt firefly luciferase reporter signal: 0.617 ± 0.071
[5]
  TCF/Wnt firefly luciferase reporter signal: 0.879 ± 0.098
[6]
  TCF/Wnt firefly luciferase reporter signal: 0.391 ± 0.12

## O=C1NC(=O)C(c2ccccc2[N+](=O)[O-])=C1Nc1ccc(O)c(Cl)c1
[1]; reporter: 7TFP
  cell viability: 1.13 ± 0.2
[1]; reporter: TCF4/Wnt
  cell viability: 1.07 ± 0.035
[2]
  cell viability: 1.06 ± 0.05
[3]
  cell viability: 0.859 ± 0.072
[4]; reporter: 7TFP
  TCF/Wnt firefly luciferase reporter signal: 1.63 ± 0.24
[4]; reporter: TCF4/Wnt
  TCF/Wnt firefly luciferase reporter signal: 1.85 ± 0.45
[5]
  TCF/Wnt firefly luciferase reporter signal: 2.56 ± 0.96
[6]
  TCF/Wnt firefly luciferase reporter signal: 1.07 ± 0.12

## CNC(=O)c1cccc(-c2ccc3c(N4CCOC[C@@H]4C)nc(N4CCOC[C@@H]4C)nc3n2)c1
[1]; reporter: 7TFP
  cell viability: 0.9035 ± 0.0064
[1]; reporter: TCF4/Wnt
  cell viability: 0.874 ± 0.045
[2]
  cell viability: 0.794 ± 0.055
[3]
  cell viability: 1.07
[4]; reporter: 7TFP
  TCF/Wnt firefly luciferase reporter signal: 0.328 ± 0.086
[4]; reporter: TCF4/Wnt
  TCF/Wnt firefly luciferase reporter signal: 0.487 ± 0.073
[5]
  TCF/Wnt firefly luciferase reporter signal: 0.549 ± 0.09
[6]
  TCF/Wnt firefly luciferase reporter signal: 0.629 ± 0.35

## NC(=O)c1ccc(-c2nc(-c3ccccn3)c(-c3ccc4c(c3)OCO4)[nH]2)cc1
[1]; reporter: 7TFP
  cell viability: 0.936 ± 0.16
[1]; reporter: TCF4/Wnt
  cell viability: 0.968 ± 0.014
[2]
  cell viability: 1.09 ± 0.035
[3]
  cell viability: 0.829 ± 0.037
[4]; reporter: 7TFP
  TCF/Wnt firefly luciferase reporter signal: 0.99 ± 0.043
[4]; reporter: TCF4/Wnt
  TCF/Wnt firefly luciferase reporter signal: 1.2 ± 0.085
[5]
  TCF/Wnt firefly luciferase reporter signal: 1.21 ± 0.085
[6]
  TCF/Wnt firefly luciferase reporter signal: 0.944 ± 0.15

## O=C(NC1CCNCC1)c1n[nH]cc1NC(=O)c1c(Cl)cccc1Cl
[1]; reporter: 7TFP
  cell viability: 1.16 ± 0.33
[1]; reporter: TCF4/Wnt
  cell viability: 1.16 ± 0.18
[2]
  cell viability: 0.793 ± 0.16
[3]
  cell viability: 1.31 ± 0.17
[4]; reporter: 7TFP
  TCF/Wnt firefly luciferase reporter signal: 0.517 ± 0.1
[4]; reporter: TCF4/Wnt
  TCF/Wnt firefly luciferase reporter signal: 0.797 ± 0.67
[5]
  TCF/Wnt firefly luciferase reporter signal: 0.226 ± 0.018
[6]
  TCF/Wnt firefly luciferase reporter signal: 0.798 ± 0.074
